Shown are actives, neighbours in structure and some others; about 2.9% of the full set was active somewhere.
NadD inh: inhibitors of S. aureus NadD, primary screen, biochemical, colorimetric, uHTS; Nicotinate-nucleotide adenylyltransferase NadD (Staphylococcus aureus N315); purified NadD enzyme, colorimetric absorbance read-out; inhibition, % at 20 µM; 360,000 compounds, 0.78% hits; in the data active means inhibition above about 26%
A3G deaminase: APOBEC3G DNA deaminase inhibitors, primary screen, biochemical, fluorescence, single-stranded DNA substrate, uHTS; recombinant A3G, ssDNA deamination FAM/TAMRA fluorescence; inhibition, % at 20 µM; 330,000 compounds, 0.28% hits; AID 493012, 2011;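 active means inhibition of at least 40% at 20 µM, with no more than 30% in the related APOBEC3A deaminase screen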
Target sequence (Q9HC16 whole entry, looked up): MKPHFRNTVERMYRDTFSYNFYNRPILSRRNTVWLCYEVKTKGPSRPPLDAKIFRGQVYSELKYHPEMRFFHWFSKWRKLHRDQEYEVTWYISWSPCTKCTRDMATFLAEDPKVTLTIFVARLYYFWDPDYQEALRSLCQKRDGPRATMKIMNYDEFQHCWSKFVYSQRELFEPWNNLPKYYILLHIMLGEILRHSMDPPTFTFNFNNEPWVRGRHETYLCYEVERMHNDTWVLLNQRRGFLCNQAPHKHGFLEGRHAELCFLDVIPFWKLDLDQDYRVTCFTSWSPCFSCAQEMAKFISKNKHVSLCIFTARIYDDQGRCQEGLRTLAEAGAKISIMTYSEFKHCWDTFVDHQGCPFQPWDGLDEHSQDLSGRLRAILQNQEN
A3A deaminase: APOBEC3A ssDNA deaminase inhibitors, primary screen, selectivity assay for APOBEC3G inhibitor project, biochemical, FAM/TAMRA oligo cleavage fluorescence | DNA dC->dU-editing enzyme APOBEC-3A (Homo sapiens), P31941 | inhibition, % at 20 µM | AID 493011, 2011 | recombinant A3A, FAM/TAMRA ssDNA deamination fluorescence | 330,000 compounds, 0.41% hits;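 active means at least 40% inhibition at 20 µM here, with at most 30% in a related deaminase screen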
Target sequence (P31941 whole entry, looked up): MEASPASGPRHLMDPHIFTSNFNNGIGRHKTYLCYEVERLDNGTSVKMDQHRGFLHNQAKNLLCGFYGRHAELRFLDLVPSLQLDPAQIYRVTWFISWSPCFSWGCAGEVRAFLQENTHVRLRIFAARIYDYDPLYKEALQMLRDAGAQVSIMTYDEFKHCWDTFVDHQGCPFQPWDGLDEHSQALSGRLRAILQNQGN
PfGluPho inh: PfG6PD enzyme inhibitors, primary screen, biochemical, fluorescence intensity, uHTS; glucose-6-phosphate dehydrogenase-6-phosphogluconolactonase (Plasmodium falciparum 3D7); PfGluPho enzyme, NADPH resazurin-diaphorase fluorescence; inhibition, % at 20 µM; 350,000 compounds, 0.78% hits; AID 504690, 2011;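 active means inhibition reaching at least a set limit at 20 µM in the primary screen, cut at about 59% in these data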
H9c2 protect: cardioprotection against H2O2-induced cell death, primary screen, uHTS, H9c2 cells, ATPLite luminescence. H9c2 cardiomyocytes, H2O2 injury protection, 2 h. protection from H2O2 cell death, % at 20 µM. 360,000 compounds, 0.63% hits. AID 588492, 2011;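 active means compounds giving at least 50% protection of heart cells from peroxide-induced death in the single-dose screen, raw or plate-pattern-corrected value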
TAG inh: inhibitors of triacylglycerol accumulation, primary screen, cell-based, uHTS, fluorescence, H9c2; H9c2 cells, Nile Red lipid (TAG) fluorescence; cells loaded with 200 µM oleic acid; inhibition, % at 12.5 µM; 230,000 compounds, 0.66% hits; AID 651582, 2012;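 active means pattern-corrected inhibition of lipid staining of at least 50% with the nuclear-stain viability signal not falling by more than 50%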
Numbers stand for hits; n = inactive; x = no result shown.

SMILES	NadD inh	A3G deaminase	A3A deaminase	PfGluPho inh	H9c2 protect	TAG inh
O=C1C(=Cc2cn(-c3ccccc3)nc2-c2ccc(OCc3ccccc3)cc2)SC(=S)N1CCS(=O)(=O)O	50	x	x	x	n	n
Cn1c2c(c(=O)n(C)c1=O)C(c1ccc(Br)cc1)Nc1ccccc1O2 (stereo not drawn)	n	n	n	n	50.6	x
CN(N)C(=S)Nc1ccc(Cl)cc1	n	n	n	n	n	n
Cc1ccc(OCC(=O)Oc2cccc(C)c2C)cc1	n	n	n	n	n	x
CC1CCCN(Cc2nc3c(c(=O)n(C)c(=O)n3C)n2CCCc2ccccc2)C1 (stereo not drawn)	n	n	n	n	55.2	n
O=C(COc1ccc(F)cc1)N/N=C/c1cccc2cccnc12	n	n	n	n	54	n
Cc1cc(=O)[nH]c(N2CCCCC2)n1	n	x	x	n	n	n
CC1(C)N([O-])c2cc([N+](=O)[O-])ccc2[N+]1=O	x	n	n	70	x	x
O=C(O)c1ccccc1O	n	n	n	n	n	n
Cc1ccc(-c2nnc3ccc(SCC(=O)N4CCCc5ccccc54)nn23)cc1	n	n	n	n	105	n
COc1cc(/C=C/C(=O)N2CCC=CC2=O)cc(OC)c1OC	n	n	n	n	n	62
O=C(NCCOc1ccccc1F)C1CCC(=O)N(CCc2cccc(F)c2)C1 (stereo not drawn)	n	n	n	n	n	x
COc1ccc(CNn2c(-c3cccs3)nc3ccccc3c2=O)cc1OC	n	n	n	n	67	n
Cc1cc(C(=O)N2CCCC(C(=O)c3ccc4ccccc4c3)C2)n(C)n1 (stereo not drawn)	n	n	n	n	n	n
CCN(C[C@H]1N[C@@](C)(C(=O)OC)[C@H]2C(=O)N(Cc3ccccc3)C(=O)[C@@H]12)C(=O)c1ccc(C(C)(C)C)cc1	n	n	n	n	57	n
O=C1C=CC(=O)N1c1ccccc1N1C(=O)C=CC1=O	n	x	x	114	n	n
Clc1ccc(C2=Nn3c(nnc3-c3n[nH]c4c3CCC4)SC2)cc1	n	n	n	n	n	54.7
CC1(C)CC(=O)c2c(oc3cc(O)c(O)cc23)C1	n	n	n	n	90	x
CCCCN(C1CCS(=O)(=O)C1)S(=O)(=O)c1ccc(OC)c(OC)c1 (stereo not drawn)	n	n	n	n	n	n
N#CC1=C(N)OC2=C(CC/C2=C\c2ccccc2)C1c1ccccc1 (stereo not drawn)	33.0	n	n	n	n	n
Cc1sc2nc(CSCC(=O)N(C)c3ccccc3)[nH]c(=O)c2c1C	n	n	n	n	66	x
O=C(CC1C[C@H](C(=O)N2CCCCC2)[C@@]2(CCc3ccccc3)c3[nH]c4ccccc4c3CCN2C1=O)NCCC1=CCCCC1 (stereo partly drawn)	n	n	n	n	n	n
Cc1ccc(NC(=O)CCNS(=O)(=O)c2ccc3c(c2)CCC(=O)N3)cc1C	n	n	n	n	n	x
NC(=O)c1c(NC(=O)Cn2nc(C(=O)O)c3ccccc3c2=O)sc2c1CCC2	n	n	n	n	54	n
CCN(C[C@H]1N[C@@](CC)(C(=O)OC)[C@H]2C(=O)N(Cc3ccccc3)C(=O)[C@@H]12)C(=O)c1ccc(C(C)(C)C)cc1	n	n	n	n	63	n
SMILES	NadD inh	A3G deaminase	A3A deaminase	PfGluPho inh	H9c2 protect	TAG inh
CCOC(=O)N1CCN(C(=O)COC(=O)c2ccc([N+](=O)[O-])cc2Cl)CC1	n	n	n	n	n	n
CCN(CC)S(=O)(=O)c1ccc(NC(=O)COC(=O)CCc2cc(OC)c(OC)c(OC)c2)cc1	n	n	n	n	n	x
O=[N+]([O-])c1ccc(N/N=C/c2cccc(O)c2O)c(S(=O)(=O)N2CCOCC2)c1	n	n	n	n	n	n
Cc1ccccc1-n1nc2c(c1NC(=O)/C=C\c1ccc3c(c1)OCO3)CSC2	n	n	n	n	n	n
COc1ccc(/C=N/NC(=O)c2c(-c3ccccc3)noc2C)cc1	n	n	n	n	n	x
O=C(c1ccc(Br)cc1)c1cc([N+](=O)[O-])ccc1N1CCCCC1	n	n	n	n	n	59.3
Cn1c(=O)c2c(nc(CN3CCN(C(=O)c4ccco4)CC3)n2CCCc2ccccc2)n(C)c1=O	n	n	n	n	52.0	n
O=C(NO)c1ccc(C(=O)N(C2CCCCC2)C2CCCCC2)cc1	n	n	n	n	81	n
CCOc1ccc(-c2nn(-c3ccccc3)cc2/C=C2\SC(=S)N(Cc3ccco3)C2=O)cc1	n	n	n	n	n	x
CC(C)n1cc(NC(=O)c2cc(-c3ccccc3)on2)cn1	n	n	n	n	n	50.3
O=C(C1=C[C@@H]2[C@H]3C(=O)N(c4cccc(Cl)c4)C(=O)[C@H]3[C@@H](C(=O)c3ccc(Cl)cc3)N2C=C1)c1ccccc1	56.7	n	n	n	n	x
CCOC(=O)C1(C)CCN1C(=O)c1ccccc1OC(F)(F)F (stereo not drawn)	n	x	x	x	n	n
Cc1ccc(C(=O)NCCC(=O)NCc2ccco2)cc1	n	n	n	n	n	n
COc1ccc(C(=O)N=c2sc3c(C)ccc(OC)c3n2C)cc1OC	n	n	n	n	n	n
CCOC(=O)C1=C(CS(=O)(=O)c2ccc(C)cc2)NC(=O)NC1c1cc(OC)c(O)c(OC)c1 (stereo not drawn)	n	n	n	n	n	x
Cc1cc(NC(=O)C(C)SCC(=O)Nc2cc(C(F)(F)F)ccc2N2CCOCC2)no1 (stereo not drawn)	n	n	n	n	n	n
Cc1ccc(C)n1-c1cc([N+](=O)[O-])ccc1-n1ccnc1	n	n	n	n	n	n
Cc1[nH]n(-c2ccccc2)c(=S)c1C=Nc1ccc([N+](=O)[O-])cc1	n	x	x	97.7	n	n
COc1ccc2c(c1)c(CC(=O)NCc1cc([N+](=O)[O-])ccc1O)c(C)n2C(=O)c1ccc(Cl)cc1	33	n	n	n	n	n
COc1ccc(S(=O)(=O)N(C)C)cc1NCC(=O)Nc1ccc(Br)c(C)c1	n	n	n	n	n	n
CC(C)C(C(=O)O)N1C(=O)/C(=C/C=C/c2ccco2)SC1=S (stereo not drawn)	46	n	n	n	n	n

Assay outcomes as filed in PubChem.
